Test results reported in PubChem BioAssay AID2417 (National Center for Advancing Translational Sciences (NCATS), 2010).
About 4,300 (3.1%) of roughly 140,000 compounds were called active. Not shown: some 21% with an inconclusive outcome. Shown is part of a subset that was picked to be rich in actives. A number with no mark means an inactive call.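 Rule for the calls: active = readout at or below -70, meaning at least 70% loss of cells showing the perinucleolar compartment, a nuclear body marking cancer cells; inconclusive = readout between -30 and a set limit; inactive = the rest.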

test: High Content Assay for Compounds that inhibit the Assembly of the Perinucleolar Compartment; conditions: PC3M PTB-GFP, PNC prevalence imaging, 16 h; at 10 µM; hits give low values;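 note: plate controls were DMSO wells for no effect and camptothecin positive control wells for full effect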
Method in brief: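 PC3M cells stably expressing PTB-GFP, 750–1000 cells/well, treated 16 h at 37 °C with compound (23 nl of library stock), in duplicate. After paraformaldehyde fixation and Hoechst stain, imaged at 20x; PNC prevalence scored by image analysis.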

SMILES	activity change (PNC), negative = inhibition
CCc1nc(N2CCN(c3nc(C)cc(C)n3)CC2)c2oc3ccccc3c2n1	-21.5%
CCCCC(=O)N/N=C(\C)CC(=O)Nc1cc(Cl)ccc1OC	41.6%
CCOC(=O)CSC1=C(C#N)C(c2ccco2)C(C(=O)OCc2ccccc2)=C(C)N1 (stereo not given)	-21.7%
CC(NC(=O)COC(=O)C1CCN(S(=O)(=O)c2ccccc2C(F)(F)F)CC1)c1ccccc1 (stereo not given)	-108% (active)
COc1ccc(C(=O)Nc2ccc(S(=O)(=O)Nc3onc(C)c3C)cc2)cc1OC	85.8%
O=C(c1cc(-c2ccc(O)cc2)on1)N1CCCc2ccccc21	-28.7%
CC(=O)Oc1cccc(N2C(=O)C3CC=C(Cl)CC3C2=O)c1 (stereo not given)	-0.248%
O=C1NC(c2ccccc2)CCC1(Cl)Cl (stereo not given)	-7.09%
Cc1cc(=O)oc2cc(OCC3CC(c4ccccc4Cl)=NO3)ccc12 (stereo not given)	-89.5% (active)
Cc1ccc(OCC(=O)N/N=C/c2ccncc2)cc1	28.2%
CCOC(=O)c1c(-c2cccc(C)c2)csc1NC(=O)c1c(-c2ccccc2)noc1C	-101% (active)
O=C(Cn1c(-c2ccccn2)nc2ccccc21)NCCN1CCOCC1	42.9%
O=C1CCCc2nn(-c3ccccc3)nc21	-100% (active)
O=C(Nc1cc(C(F)(F)F)ccc1Cl)c1cc(C2CC2)on1	-19.5%
COc1ccc(S(=O)(=O)N2CCCCC2)cc1Br	-11%
COCCn1c(=S)[nH]c2cc(C(=O)NCCc3ccc(OC)c(OC)c3)ccc2c1=O	26.1%
Cn1ncc2c(NNC(=O)Cc3cccc4ccccc34)ncnc21	-13.1%
Cc1cc(C)nc(NC(=O)Nc2ccccc2C(F)(F)F)n1	-23.4%
O=C(CN1C(=O)/C(=C\c2ccc(C(F)(F)F)cc2)Sc2ccccc21)NCc1ccco1	37.6%
Cc1cccc(OCCNC(=S)NC(=O)c2cccnc2)c1	17.2%

SMILES	activity change (PNC), negative = inhibition
COc1ccc(CNC(=O)CN(Cc2ccc(Cl)cc2)S(C)(=O)=O)cc1	48.3%
Cc1ccc(NC(=O)NC(=O)N(C2CCCCC2)S(=O)(=O)c2ccccc2)cc1	8.69%
CCn1c(C(C)NC(=O)c2ccc(C)cc2)n[nH]c1=S (stereo not given)	8.92%
Cc1ccc(CC(=O)Nc2ccc(OC(F)F)c(Cl)c2)cc1C	5.84%
Cc1ccc2nsnc2c1NC(=O)c1ccccc1[N+](=O)[O-]	-1.05%
COc1ccc(C(CC(=O)O)NC(=O)Cc2ccccc2)cc1 (stereo not given)	-1.4%
CC1CCCN(S(=O)(=O)c2ccc(N(C(=O)c3cnccn3)C(C(=O)NC3CCCCC3)c3cccs3)cc2)C1 (stereo not given)	13.4%
COc1cc(NC(=O)COC(=O)CSc2ccc3ccccc3c2)c(C)cc1[N+](=O)[O-]	0.296%
CS(=O)(=O)N(Cc1ccc(Cl)cc1)c1ccc(C(=O)NCCSCc2ccco2)cc1	22.9%
Cc1c(Cl)c([N+](=O)[O-])nn1CCCC(=O)NC(C)c1ccccc1 (stereo not given)	-83.2% (active)
COC(=O)c1ccc2c(c1)S(=O)(=O)NC(=NCCCN1CCOCC1)S2	-119% (active)
CCCCC(=O)Nc1ccc(C(=O)NCCCn2ccnc2)cc1	40.1%
COc1ccc(-n2nc3c(c2NC(=O)Cc2cccc(C)c2)CS(=O)C3)cc1 (stereo not given)	1.65%
CC1CCCN(CCOCCOc2ccccc2-c2ccccc2)C1 (stereo not given)	40%
CCC(C)NC(=O)c1ccc(N2CCC3(CC2)OCCO3)c([N+](=O)[O-])c1 (stereo not given)	36.6%
CCOC(=O)COc1ccc([N+](=O)[O-])cc1	14.3%
CCOC(=O)NC(=O)C(=CNc1cccc(OC)c1)C(=O)NC(=O)OCC	45.4%
CCCN(CCC)C(=S)Nc1cc(C(=O)OC)ccc1C(=O)OC	27.9%
O=C(COC(=O)c1c2c(nc3ccccc13)CCCC2)c1ccc(Br)s1	17.9%
CCOc1ccc(C(=O)Nc2nccs2)cc1[N+](=O)[O-]	8%

SMILES	activity change (PNC), negative = inhibition
CC(C)(C)NCCCOc1ccc(Cl)cc1C(C)(C)C	-102% (active)
COc1cc2c(cc1OC)C(=O)NCC(C)(C)O2	47.7%
O=C(Oc1ccccc1Cl)c1ccc(N2CCOCC2)c([N+](=O)[O-])c1	20.3%
CC(=O)Nc1cccc(/C(C)=N/NC(=O)c2c(-c3ccccc3Cl)noc2C)c1	-109% (active)
C=CCN(c1ccc(C(=O)Nc2cc(C)cc(C)c2)cc1)S(C)(=O)=O	0%
COc1cc(/C=C/C(=O)N2c3ccccc3Sc3ccc(C(F)(F)F)cc32)cc(OC)c1OC	-24.5%
COCCCn1c2nc3ccccc3nc2c2c(=O)n(Cc3ccc(Cl)cc3)c(C)nc21	39.8%
CCOc1ccc(NC(=O)c2ccc(CSc3nnnn3C)cc2)cc1	-8.75%
Cc1onc(-c2ccccc2)c1C(=O)NNC(=S)NC(=O)c1ccc(F)cc1	19.1%
Cc1nnc(NC(=O)/C=C/c2ccco2)s1	-22.5%
CCn1c(=N)n(CC(=O)c2cccc(OC)c2)c2ccccc21	-117% (active)
Cc1cc(NC(=O)Nc2ccccc2)n(-c2ccccc2)n1	15.1%
Cc1cc(/C=C2\SC(=Nc3ccc(N4CCOCC4)cc3)N(C)C2=O)c(C)n1-c1cccnc1	-27.8%
Cc1[nH]c2ccccc2c1C(=O)COC(=O)c1c(-c2ccccc2)noc1C	-121% (active)
CCOC(=O)c1c(C)[nH]c(=S)c(C#N)c1-c1ccccc1	32.4%
Cc1nn(-c2ccccc2)c(Cl)c1/C=C/C(=O)c1ccc(O)cc1	-91.6% (active)
Nc1nc(SCC(=O)NCCN2CCOCC2)nc2sc3c(c12)CCC3	3.5%
Cc1cc(C)n(C(=O)c2ccc(S(=O)(=O)N3CCCC3)cc2)n1	5.75%
O=C(Nc1ccccc1)c1ccc2nsnc2c1	-106% (active)
CC(C)N1C(=O)N(c2ccccc2)C(C)(O)CC1(C)C (stereo not given)	-24.7%
